Data on seven molecules can be found in PubChem BioAssay AID488854 (National Center for Advancing Translational Sciences (NCATS), 2010).

Molecules are shown by their SMILES. Records with an inconclusive call do not appear. Calls of active or inactive are those of the source. Calls come from the whole dose curve; as a rule, active = well fitted activation curve with a large enough effect; inconclusive = small, poorly fitted or top-dose-only effect; inactive = no such curve, though single readings can be large or run the other way.

Sequence of Lysosomal acid glucosylceramidase (Homo sapiens) (P04062 whole entry N409S): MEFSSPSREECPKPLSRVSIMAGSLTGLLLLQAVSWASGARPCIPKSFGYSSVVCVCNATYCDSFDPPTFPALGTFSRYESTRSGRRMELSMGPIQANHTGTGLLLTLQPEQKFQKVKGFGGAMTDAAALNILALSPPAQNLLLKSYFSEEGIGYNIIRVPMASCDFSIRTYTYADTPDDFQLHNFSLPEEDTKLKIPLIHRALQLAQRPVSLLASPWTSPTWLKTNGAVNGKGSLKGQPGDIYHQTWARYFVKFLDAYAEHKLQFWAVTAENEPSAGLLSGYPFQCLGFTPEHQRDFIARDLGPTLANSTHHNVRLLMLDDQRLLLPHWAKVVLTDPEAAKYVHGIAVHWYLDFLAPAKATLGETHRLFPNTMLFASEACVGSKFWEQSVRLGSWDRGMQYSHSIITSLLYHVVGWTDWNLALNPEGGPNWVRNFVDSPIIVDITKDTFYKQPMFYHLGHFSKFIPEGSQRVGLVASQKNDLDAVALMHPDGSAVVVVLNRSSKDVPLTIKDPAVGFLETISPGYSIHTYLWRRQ

The target in the experiment is Lysosomal acid glucosylceramidase (Homo sapiens) (UniProt P04062). The experiment can be described thus: qHTS Assay for Inhibitors and Activators of N370S glucocerebrosidase as a Potential Chaperone Treatment of Gaucher Disease: Confirmation for Probe SAR. The following applies: N370S GC spleen homogenate, 4MU-glucoside fluorescence; series mostly up to 57.5 µM; activity change, positive = activation: at the top concentration. The text has this:
NIH Chemical Genomics Center [NCGC] NIH Molecular Libraries Probe Production Centers Network [MLPCN] MLPCN Grant: MH086442-01 Assay Submitter (PI): Wei Zheng Glucocerebrosidase (GC) catalyzes the hydrolysis of beta-glucocerebroside to glucose and ceramide in lysosomes. Mutations in the glucocerebrosidase gene result in Gaucher disease, an autosomal recessive lysosomal storage disorder. Many of the mutations encountered in patients with Gaucher disease are missense alterations that may cause misfolding, decreased stability and/or mistrafficking of this lysosomal protein. […] These inhibitors include iminosugar analogs and three non-iminosugar inhibitors identified from a previous HTS of 62,000 compounds with the wild type recombinant enzyme. However, the enhancement of enzyme activity by the chaperone action of an enzyme inhibitor must be balanced against the direct inhibition of the enzyme. An enzyme activator could also function as a chaperone by binding to the enzyme and helping to correct its misfolding and mistrafficking. While activators for GC have not yet been identified, they may have better therapeutic potential than inhibitors. Therefore the discovery and development of chemical activators may provide a new strategy for the chaperone therapy. We have optimized a new assay using N370S mutant GC derived from the spleen of a Gaucher patient. […] In addition, the MLPCN compound library has expanded, which increases the chance of finding new and better probes.
NCGC Assay Protocol Summary: This is a fluorogenic enzyme assay with 4-methylumbelliferyl-beta-D-glucopyranoside as the substrate and N370S glucocerebrosidase from human spleen homogenate as the enzyme preparation. Upon the hydrolysis of this fluorogenic substrate, the resulting product, […] which can be detected by a standard fluorescence plate reader. Data were normalized to the controls for basal activity (without enzyme) and 100% activity (with enzyme). The AC50 values were determined from concentration-response data modeled with the standard Hill equation. Assay buffer: 50 mM citric acid (titrated with potassium phosphate to pH 5.0), 100 mM potassium chloride, 10 mM sodium chloride, 1 mM magnesium chloride, 0.01% Tween-20. 1536-well assay protocol: (1) Add 2 ul/well of spleen homogenate (27 ug final) (2) Add 23 nL compounds in DMSO solution. The final titration was 0.5 nM to 58 uM. (3) Add 2 ul of substrate (1 mM final) (4) Incubate at 37C for 40 min. (5) Add 2 ul stop solution (1M NaOH and 1M Glycine mixture, pH 10) (6) Detect the assay plate in a ViewLux plate reader (PerkinElmer) with Ex=365 nm and Em=440nm. Keywords: Glucocerebrosidase, beta-glucosidase, Gaucher Disease, pharmacological chaperone, chaperone therapy, high throughput screening, glucocerebrosidase inhibitor, MLSMR, MLSCN, NIH Roadmap, qHTS and NCGC
With `CC(=O)c1cccc(NC(=O)c2cnn3c(C)cc(C)nc23)c1`, the Potency was 25.9 µM (active).

As for `CCc1ccc(NC(=O)c2cnn3c(C)cc(-c4ccccc4)nc23)cc1`, the Potency was 13 µM (active).

In the case of `Cc1cc(C)n2ncc(C(=O)Nc3ccncc3)c2n1`, the “activity change, positive = activation” value is -4.5% (inactive).

For `Cc1cc(C)n2ncc(C(=O)Nc3ccc(C(F)(F)F)cc3)c2n1`, the Potency was 2.06 µM (active).

As for `Cc1cc(C)n2ncc(C(=O)Nc3ccc(Br)cc3)c2n1`, the Potency is 2.31 µM (active).

Turning to `Cc1cc(C)n2ncc(C(=O)Nc3ccc4c(c3)OCO4)c2n1`, the Potency is 6.51 µM (active).

For the molecule `Cc1cc(C)n2ncc(C(=O)Nc3ccc(S(C)(=O)=O)cc3)c2n1`, the “activity change, positive = activation” value is 6.77% (inactive).
